The source of these data is PubChem BioAssay (NCI).

This is part of a sample that, as a whole, favours compounds with a hit. Of some 83,000 tested, about 20% had one in any assay.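 Percent growth is the endpoint: 0 to 100 indicates growth inhibition (40 means 60% inhibition), 0 means no net growth, and negative values indicate cell death.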 Values without a mark were called inactive. Active and inactive are the calls of the source.

The first test relates to U251 CNS. As to the kind of experiment: NCI-60 one-dose screen, 48 h (100 = growth as untreated, 0 = no growth, -100 = all killed). The following applies: 1 µM. How it is done:
Growth inhibition of the U251 human tumor cell line is measured as a screen for anti-cancer activity. Cells are grown in 96 well plates and exposed to the test compound for 48 hours. Compounds are tested at a single concentration, which is 10^-5 M for most compounds. The reported endpoint is percent growth (GI% or GIPRCNT), where numbers from 0 - 100% represent growth inhibition, and numbers from -100% - 0 represent cell death. For example, a value of 40 represents 60% growth inhibition. A value of 0 means no net growth occurred over the course of the experiment. A value of -40 indicates 40% of cells at the beginning of the experiment died by the end of the experiment. A value of -100 means all cells are dead at the end of the experiment.
NCI-60 Human Tumor Cell Lines Screen was performed using the standard one-dose NCI protocol, which is described in more detail at https://dtp.cancer.gov/discovery_development/nci-60/default.htm.
Compounds with GIPRCNT values below 10 were considered active. Activity score was based on GIPRCNT using the following formula: […]
Score is 0 for GIPRCNT values of 100 or above, 50 for GIPRCNT values of 0, and 100 for GIPRCNT values of -100.
Consider `CC/C(=C(/c1ccc(O)cc1)c1ccc(OCCN(C)C(=O)CCOCCNC(=O)Cc2ccc3c(c2)CN([C@@H]2CCC(=O)NC2=O)C3=O)cc1)c1ccccc1`, for which the growth was 96.2%.

The test is the same for the next values; noted with them: 10 µM.
As for `CC/C(=C(/c1ccc(O)cc1)c1ccc(OCCN(C)C(=O)CCOCCNC(=O)Cc2ccc3c(c2)CN([C@@H]2CCC(=O)NC2=O)C3=O)cc1)c1ccccc1`, the growth was 92.6%.

The same test, now with this note: 10 µM unless noted.
For the compound `O=C1Nc2cc(-c3ccc(NS(=O)(=O)c4ccc([N+](=O)[O-])cc4)cc3)ccc2/C1=C/c1ccc[nH]1`, the growth is -62.4% (active).
For `COc1ccc(/C=C/c2nc3ccccc3n3c(-c4cccc([N+](=O)[O-])c4)nnc23)cc1`, the growth is -64.5% (active).
On to `CC(C)(C)OC(=O)N1C/C(=C\c2ccc(F)cc2)C(=O)/C(=C/c2ccc(F)cc2)C1`, for which the growth is -100% (active).
Turning to `COc1ccc(N=Nc2c(N)nn3c(-c4cc5cc(Br)ccc5oc4=O)ccnc23)cc1`, the growth is -12.3% (active).
In the case of `O=C(NC(=S)N1CCN(c2ncnc3c2cnn3-c2ccccc2)CC1)c1ccc(F)cc1`, the growth is 85.9%.
Turning to `O=C(Nc1ccc(-c2ccc3c(c2)NC(=O)/C3=C\c2ccc[nH]2)cc1)Nc1ccc(Cl)c(Cl)c1`, the growth is 21.9%.
On to `C=CCSc1nnc(-c2c(C)nc3sccn23)o1`, for which the growth was 88%.
On the same count and under the same terms, next, `CN(C)CCOc1ccc(C(=O)C2[C@H](c3ccc(Cl)cc3)[C@@H](c3ccccc3)NC23C(=O)Nc2ccc(Cl)cc23)cc1` (stereo not given in full): -82.9% (active); `c1n[nH]cc1-c1nc2ccc3[nH]ncc3c2c2c1CC1(CC2)COC1`: 39.5%.
`COc1c2c(cc3c1C(CCc1ccccc1)N(C)CC3)OCO2` (stereo not given): the growth is -32.5% (active).
For `COc1ccc2[nH]c(=O)c(CSc3ccccc3Nc3nccc(-c4ccc5c(c4)OCO5)n3)cc2c1`, the growth was 88.6%.
Regarding `COc1ccc(/C=C/c2nc3ccccc3c(=O)n2CC(=O)Nc2ccccc2)cc1`, the growth was 16.3%.
Still for that read-out and setting: then `Nc1nn2c(-c3cc4cc(Br)ccc4oc3=O)ccnc2c1N=Nc1ccc(S(N)(=O)=O)cc1`, with 28.1%; and `N/C(=N\c1nc2ccc([N+](=O)[O-])cc2s1)NC(=O)Nc1ccccc1Cl`, with -0.568% (active).
In the case of `O=C(NNC(=O)c1ccc(OCc2nc3ccc(Cl)cc3[nH]2)cc1)Nc1ccc(Cl)c(C(F)(F)F)c1`, the growth is 30.7%.
On the same count and under the same terms, then `COc1cccc(NC(=O)c2ccc(NC(=O)CCl)s2)c1`, with -39.9% (active).
The same measure, in the same setting: then `Cc1ccc(-c2cc(C(=O)N=Nc3c(O)[nH]c4ccc(F)cc34)c3ccccc3n2)cc1`, with -30.9% (active).
Same read-out and setting: then `N#Cc1ccc(C(=O)NNC(=O)CSc2nc3sc4c(c3c(=O)n2-c2ccc(Cl)cc2)CCCC4)cc1`, with 15.9%; and `COc1cc(/C=C/C(=O)c2cnn(-c3cc(=O)[nH]c4ccc(C)cc34)c2C)cc(OC)c1OC`, with -85% (active).
For `CCOC(=O)/C(F)=C/C1CC1C1CCN(C(=O)OC(C)(C)C)CC1` (stereo not given), the growth was 99.8%.
For `CC1CCc2c(sc3nc(SCC(=O)c4cccc([N+](=O)[O-])c4)n(-c4ccccc4)c(=O)c23)C1` (stereo not given), the growth was 17.6%.
On to `Cc1ccc(NC(=O)N/N=C/c2c[nH]c3ccccc23)c(C)c1`, for which the growth is 9.2% (active).
In the case of `C[C@@H]1[C@H]2C[C@@H](C[C@H]1NCc1nc3ccccc3n1C1CCCCCC1)C2(C)C`, the growth was 67.2%.
For `O=C1CCC(N2C(=O)c3cccc(NCCCCCC(=O)N4CCN(c5ccc6nc7c(nc6c5C(F)(F)F)C(=O)c5ncccc5C7=O)CC4)c3C2=O)C(=O)N1` (stereo not given), the growth is -90.4% (active).
Turning to `COc1ccc(C(=O)c2cc(C(C)=O)c3c(C)cc(C)cn23)cc1`, the growth was 32.4%.
The same measure, in the same setting: next, `CS(=O)(=O)Nc1cccc(-n2cnc3cc(-c4ccc(O)cc4)ccc32)c1`: 26.2%; `NS(=O)(=O)c1ccc(Nc2nc(N/N=C/c3cc(Br)c(O)c(Br)c3)nc(Nc3ccccc3)n2)cc1`: 27.6%.
With `COc1ccc2ccccc2c1/C=C1\SC(=Nc2ccc(O)cc2)NC1=O`, the growth is 5.13% (active).
For `Cc1ccc2c(c1)/C(=C/C(=O)c1cc3ccccc3oc1=O)C(=O)N2`, the growth is 73.9%.
Still for that read-out and setting: next, `OCCn1cc(-c2nc3ccc4[nH]ncc4c3c3c2CCCC3)cn1`: 51.2%; `S=C(Nc1ccccc1)Nc1ccc(OCc2nc3ccc(Cl)cc3[nH]2)cc1`: 82.6%.
Same read-out and setting: next, `Cc1ccc(C2CC(c3ccc(S(=O)(=O)NCCNc4nc(N(C)C)nc(N5CCOCC5)n4)cc3)=Nc3c(N)nc(N)nc3N2)cc1` (stereo not given): 50.6%; `O=C(N/N=C/c1ccc(Cl)cc1)c1ccc(OCc2nc3ccc(Cl)cc3[nH]2)cc1`: -88.5% (active); `O=C(NN1C(=O)/C(=C/C=C/c2ccc([N+](=O)[O-])o2)SC1=S)c1ccc([N+](=O)[O-])cc1`: -89.4% (active).
Take `C=CC[n+]1cccc2c3ccccc3ccc21`: the growth was 16.6%.
Same read-out and setting: then `CC1=C(C)C(=O)C(NCCN2CCOCC2)=C(Br)C1=O`, with 44.8%; and `O=C(CSc1nnc(-c2ccc(-c3nc4ccccc4[nH]3)cc2)o1)Nc1ccc(Cl)cc1`, with -75.4% (active); and `Cc1ccc2nc(COc3ccc(C(=O)NNC(=O)Nc4ccc(Cl)c(C(F)(F)F)c4)cc3)[nH]c2c1`, with -1.34% (active).
